For this assay, the target named is Polyunsaturated fatty acid lipoxygenase ALOX12 (Homo sapiens) (UniProt P18054). In words: Confirmation qHTS Assay for Inhibitors of 12-hLO (12-human lipoxygenase). Particulars: purified 12-hLO, xylenol orange absorbance; active compounds read low. The text has this: Assay Provider: Holman, T.R., University of California, Santa Cruz Screening Center PI: Austin, Christopher P. Screening Center: NIH Chemical Genomics Center Human lipoxygenase 12hLO is a member of the closely related lipoxygenase family of enzymes which catalyze the site-specific oxidation of arachidonic acid to various hormone precursor molecules and as such is a candidate for drug development in a variety of disease areas, such as cancer and inflammation. Inhibition of 12hLO activity was screened by utilizing arachidonic acid as a substrate. The extent of hydroperoxide product formation was measured by a secondary chromogenic reaction in which xylenol orange (XO, Sigma-Aldrich, cat. number 39,818-7) reacts with the ferric ions produced from the reaction between the hydroperoxide and ferrous ions. The Fe(III)-XO complex is characterized with red-shifted absorbance at 560 nm. A purified preparation of human 12hLO was supplied by Professor Ted Holman, University of California, Santa Cruz. This assay includes some confirmation and follow-up compounds for related primary screening assay AID 1452.
Sequence of Polyunsaturated fatty acid lipoxygenase ALOX12 (Homo sapiens) (P18054 whole entry, looked up): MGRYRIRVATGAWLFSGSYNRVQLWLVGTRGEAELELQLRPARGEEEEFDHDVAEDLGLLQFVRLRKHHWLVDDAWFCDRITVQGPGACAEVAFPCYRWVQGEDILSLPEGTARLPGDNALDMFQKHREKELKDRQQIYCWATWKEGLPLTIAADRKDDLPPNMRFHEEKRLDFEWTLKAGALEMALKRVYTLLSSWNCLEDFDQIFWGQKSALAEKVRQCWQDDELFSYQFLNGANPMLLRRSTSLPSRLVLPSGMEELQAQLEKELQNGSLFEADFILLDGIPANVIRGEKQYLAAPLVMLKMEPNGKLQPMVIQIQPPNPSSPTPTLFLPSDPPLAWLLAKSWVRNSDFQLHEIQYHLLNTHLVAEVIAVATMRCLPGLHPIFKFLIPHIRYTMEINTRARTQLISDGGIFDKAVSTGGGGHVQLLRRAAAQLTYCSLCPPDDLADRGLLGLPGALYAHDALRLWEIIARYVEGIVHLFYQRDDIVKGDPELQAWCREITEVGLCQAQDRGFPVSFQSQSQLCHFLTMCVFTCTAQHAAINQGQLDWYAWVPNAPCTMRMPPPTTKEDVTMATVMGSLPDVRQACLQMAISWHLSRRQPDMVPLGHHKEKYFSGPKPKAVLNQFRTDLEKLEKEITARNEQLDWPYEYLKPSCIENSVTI
Assay Protocol: Buffer: 25 mM Hepes pH 7.0, 0.01% Triton X-100. […] The absorbance at 405 and 573 nm were measured using ViewLux (Perkin-Elmer) High-throughput CCD imager and absorbance protocol settings. The 573-to-405 absorbance ratio was used to compute reaction progress.

Results filed as inconclusive are left out. Unmarked numbers belong to inactive results. The call rests on the fitted dose curve; in most records, active means well fitted inhibition curve with a large enough effect; inconclusive means small, poorly fitted or top-dose-only effect; inactive means flat fitted curve, though single readings scatter.

As to `CCC(C)C(=O)c1c(O)c(C)c2oc3c(C)c(O)c(C(=O)C(C)CC)c(O)c3c2c1O` (stereo unspecified), the activity change, negative = inhibition was -25.9%.

Source of the values: PubChem BioAssay AID2162 (National Center for Advancing Translational Sciences (NCATS), 2009).
